This note sets out measurements from PubChem BioAssay (EPA / NIEHS).

Holding throughout (conditions): mRNA level, 48 h; actives raise or lower the signal
Read-out in test [1]: Alkaline Phosphatase, Placental (ALPP) gene, ALPP (gene 250)
Briefly: LTEA_HepaRG_ALPP: Life Technologies and Expression Analysis (LTEA) Assay for Alkaline Phosphatase, Placental (ALPP) gene using HepaRG (AID 2283468). Summed up:
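Using human liver HepaRG cells, chemicals are tested in duplicate over 48 h at half-log concentrations topping at 100 uM; phenobarbital 1 mM serves as induction control. ALPP mRNA change by qRT-PCR, bidirectional fit against vehicle.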

Read-out in test [2]: Bcl-2 (BAD) gene, BAD (gene 572)
Briefly: LTEA_HepaRG_BAD: Life Technologies and Expression Analysis (LTEA) Assay for Bcl-2 (BAD) gene using HepaRG (AID 2283469). An outline of the steps: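 BAD transcript change, measured by qRT-PCR against three housekeeping genes and fitted in both directions relative to 0.5% DMSO, after 48 h chemical treatment of human HepaRG liver cells at concentrations up to 100 uM.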

Read-out in test [3]: Bcl-2 (BAX) gene, BAX (gene 581)
Briefly: LTEA_HepaRG_BAX: Life Technologies and Expression Analysis (LTEA) Assay for Bcl-2 (BAX) gene using HepaRG (AID 2283470). Summed up: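 Differentiated HepaRG cells exposed 48 h in serum-free induction medium, eight half-log concentrations from 100 uM, in duplicate, 0.5% DMSO vehicle. BAX mRNA by TaqMan qRT-PCR, normalised to ACTB, GAPDH and POLR2A.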

Read-out in test [4]: adenosine kinase (ADK) gene, ADK (gene 132)
As to the kind of experiment: LTEA_HepaRG_ADK: Life Technologies and Expression Analysis (LTEA) Assay for adenosine kinase (ADK) gene using HepaRG (AID 2283471). Summed up: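 Read-out is ADK transcript level measured by qRT-PCR and normalised to three housekeeping genes. Cells are human HepaRG, dosed for 48 h at up to 100 uM in 0.5% DMSO. Gain or loss of signal is fitted against DMSO controls.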

Read-out in test [5]: Alpha-fetoprotein (AFP) gene, AFP (gene 174)
Briefly: LTEA_HepaRG_AFP: Life Technologies and Expression Analysis (LTEA) Assay for Alpha-fetoprotein (AFP) gene using HepaRG (AID 2283472). An outline of the steps:
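Differentiated human HepaRG cells exposed 48 h in serum-free induction medium, 8-point half-log series from 100 uM in 0.5% DMSO, duplicate. AFP mRNA by qRT-PCR, normalized to ACTB, GAPDH, POLR2A; bidirectional fit vs DMSO.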

Read-out in test [6]: BCL2L11 (gene 10018)
Briefly: LTEA_HepaRG_BCL2L11: Life Technologies and Expression Analysis (LTEA) Assay for Bcl-2 (BCL2L11) gene using HepaRG (AID 2283473). An outline of the steps:
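Human hepatic HepaRG cultures are treated 48 h with test chemicals (maximum 100 uM, 0.5% DMSO vehicle). Expression of BCL2L11 is measured by qRT-PCR against ACTB, GAPDH and POLR2A, with activity in either direction scored relative to vehicle.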

Read-out in test [7]: Apolipoprotein A-V (APOA5) gene, APOA5 (gene 116519)
As to the kind of experiment: LTEA_HepaRG_APOA5: Life Technologies and Expression Analysis (LTEA) Assay for Apolipoprotein A-V (APOA5) gene using HepaRG (AID 2283474). An outline of the steps:
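Concentration-response of APOA5 expression in HepaRG: eight half-log doses to 100 uM, 48 h, qRT-PCR normalized to ACTB/GAPDH/POLR2A, bidirectional fitting with 0.5% DMSO as baseline.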

Read-out in test [8]: Apoptosis regulator Bcl-2 (Homo sapiens) (UniProt P10415)
Briefly: LTEA_HepaRG_BCL2: Life Technologies and Expression Analysis (LTEA) Assay for Bcl-2 gene using HepaRG (AID 2283475). Summed up:
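Differentiated human HepaRG cells in serum-free induction medium exposed 48 h, in duplicate, to 8-point half-log series from 100 uM in 0.5% DMSO. BCL2 mRNA by qRT-PCR (TaqMan/Fluidigm), normalized to ACTB, GAPDH, POLR2A; bidirectional fit against DMSO.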

Read-out in test [9]: Caspase-3 (Homo sapiens) (UniProt P42574)
As to the kind of experiment: LTEA_HepaRG_CASP3: Life Technologies and Expression Analysis (LTEA) Assay for cysteine-aspartic acid protease (CASP3) using HepaRG (AID 2283477). Summed up: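 Transcript-level assay: CASP3 mRNA in human HepaRG after 48 h treatment, eight half-log concentrations from 100 uM in 0.5% DMSO, quantified by qRT-PCR.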

Read-out in test [10]: Cytochrome P450 (CYP24A1), CYP24A1 (gene 1591)
As to the kind of experiment: LTEA_HepaRG_CYP24A1: Life Technologies and Expression Analysis (LTEA) Assay for Cytochrome P450 (CYP24A1) using HepaRG (AID 2283478). An outline of the steps: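 Gene expression of CYP24A1 by TaqMan qRT-PCR in HepaRG after 48 h treatment, highest concentration 100 uM; activity fitted in both directions relative to DMSO vehicle.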

Read-out in test [11]: Cytochrome P450 (CYP1A2), CYP1A2 (gene 1544)
As to the kind of experiment: LTEA_HepaRG_CYP1A2: Life Technologies and Expression Analysis (LTEA) Assay for Cytochrome P450 (CYP1A2) using HepaRG (AID 2283479). Summed up:
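In duplicate wells, HepaRG cultures maintained in 0.5% DMSO were treated 48 h across an 8-point, half-log series topping at 100 uM; phenobarbital (1 mM) served as induction control. Expression was read by qRT-PCR.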

Read-out in test [12]: cysteine-aspartic acid protease (CASP8), CASP8 (gene 841)
Briefly: LTEA_HepaRG_CASP8: Life Technologies and Expression Analysis (LTEA) Assay for cysteine-aspartic acid protease (CASP8) using HepaRG (AID 2283480). An outline of the steps: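 HepaRG, 48 h exposure, duplicate wells; 8 conc, half-log from 100 uM, 0.5% DMSO. Serum-free induction medium. CASP8 mRNA by TaqMan qRT-PCR, norm. ACTB/GAPDH/POLR2A; gain/loss fitted vs DMSO.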

Read-out in test [13]: Cytochrome P450 (CYP2B6), CYP2B6 (gene 1555)
Briefly: LTEA_HepaRG_CYP2B6: Life Technologies and Expression Analysis (LTEA) Assay for Cytochrome P450 (CYP2B6) using HepaRG (AID 2283481). An outline of the steps: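 Human HepaRG, 48 h dosing, 0.5% DMSO vehicle, top dose 100 uM. CYP2B6 transcript by qRT-PCR, housekeeping-normalized, bidirectional curve fit.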

Read-out in test [14]: Cytochrome P450 2C19 (Homo sapiens) (UniProt P33261)
As to the kind of experiment: LTEA_HepaRG_CYP2C19: Life Technologies and Expression Analysis (LTEA) Assay for CYP2C19 using HepaRG (AID 2283482). Summed up: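 Endpoint: CYP2C19 mRNA change, bidirectional fit vs 0.5% DMSO. Cells: HepaRG, 48 h exposure, eight-point series topping at 100 uM. Quantitation: qRT-PCR normalized to ACTB, GAPDH, POLR2A.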

Read-out in test [15]: CYP2C8 (gene 1558)
Briefly: LTEA_HepaRG_CYP2C8: Life Technologies and Expression Analysis (LTEA) Assay for CYP2C8 using HepaRG (AID 2283483). Summed up:
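CYP2C8 mRNA induction or loss, by qRT-PCR normalized to ACTB/GAPDH/POLR2A, is read in HepaRG cells after 48 h treatment. Concentrations run from 100 uM down in half-log dilutions, with 0.5% DMSO as vehicle and baseline.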

Read-out in test [16]: CYP2C9 (gene 1559)
Briefly: LTEA_HepaRG_CYP2C9: Life Technologies and Expression Analysis (LTEA) Assay for CYP2C9 using HepaRG (AID 2283484). Summed up: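 Cells plated 48 h, switched to serum-free induction medium, then treated in duplicate for 48 h at eight concentrations (max 100 uM, 0.5% DMSO). RNA then analysed by qRT-PCR for CYP2C9; curves fitted in both directions relative to DMSO.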

Read-out in test [17]: CYP2E1 (gene 1571)
Briefly: LTEA_HepaRG_CYP2E1: Life Technologies and Expression Analysis (LTEA) Assay for CYP2E1 using HepaRG (AID 2283485). An outline of the steps:
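HepaRG cells, plated 48 h, then exposed 48 h in serum-free induction medium to eight half-log concentrations from 100 uM in 0.5% DMSO, duplicate. CYP2E1 mRNA by qRT-PCR, normalized to ACTB/GAPDH/POLR2A; bidirectional fit versus DMSO.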

Read-out in test [18]: CYP4A11 (gene 1579)
As to the kind of experiment: LTEA_HepaRG_CYP4A11: Life Technologies and Expression Analysis (LTEA) Assay for CYP4A11 using HepaRG (AID 2283486). Summed up: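 Human hepatic HepaRG cultures receive duplicate 48 h exposures across a concentration-response series topping at 100 uM. Expression changes in CYP4A11 are measured by qRT-PCR relative to DMSO controls.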

Read-out in test [19]: Cytochrome P450 3A4 (Homo sapiens) (UniProt P08684)
As to the kind of experiment: LTEA_HepaRG_CYP3A4: Life Technologies and Expression Analysis (LTEA) Assay for CYP3A4 using HepaRG (AID 2283487). An outline of the steps: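 HepaRG, 48 h exposure, 8-pt CRC from 100 uM (half-log), 0.5% DMSO, duplicates; serum-free induction medium. Readout: CYP3A4 mRNA, qRT-PCR, ACTB/GAPDH/POLR2A normalization. Bidirectional fit vs DMSO.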

Activity calls are given as the source filed them. Rule for the calls: active = hit-call score of the fitted dose curve at least 0.9, where 1 is the maximum; inactive = score below 0.9.

Chain of Cytochrome P450 2C19 (Homo sapiens) (P33261 whole entry, looked up): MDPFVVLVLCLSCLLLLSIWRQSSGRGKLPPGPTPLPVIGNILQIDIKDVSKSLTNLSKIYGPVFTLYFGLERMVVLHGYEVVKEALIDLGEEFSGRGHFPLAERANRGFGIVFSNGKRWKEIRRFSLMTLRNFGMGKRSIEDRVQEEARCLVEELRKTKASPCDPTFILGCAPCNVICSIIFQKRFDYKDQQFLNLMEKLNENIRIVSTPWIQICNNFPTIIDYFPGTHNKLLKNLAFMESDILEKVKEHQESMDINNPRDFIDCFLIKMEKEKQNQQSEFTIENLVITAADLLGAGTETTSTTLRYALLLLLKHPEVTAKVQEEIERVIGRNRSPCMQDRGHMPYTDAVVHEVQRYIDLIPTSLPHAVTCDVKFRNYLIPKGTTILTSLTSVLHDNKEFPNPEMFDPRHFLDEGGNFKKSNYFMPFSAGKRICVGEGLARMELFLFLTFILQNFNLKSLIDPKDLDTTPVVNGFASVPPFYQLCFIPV
Chain of Caspase-3 (Homo sapiens) (P42574 whole entry, looked up): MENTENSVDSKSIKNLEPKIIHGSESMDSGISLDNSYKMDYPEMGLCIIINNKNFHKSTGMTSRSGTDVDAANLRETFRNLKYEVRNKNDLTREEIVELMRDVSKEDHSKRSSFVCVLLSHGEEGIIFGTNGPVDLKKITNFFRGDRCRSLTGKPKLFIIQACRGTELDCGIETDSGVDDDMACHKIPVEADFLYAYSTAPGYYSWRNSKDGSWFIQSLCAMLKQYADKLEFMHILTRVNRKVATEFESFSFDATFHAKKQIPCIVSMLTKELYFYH
Chain of Apoptosis regulator Bcl-2 (Homo sapiens) (P10415 whole entry, looked up): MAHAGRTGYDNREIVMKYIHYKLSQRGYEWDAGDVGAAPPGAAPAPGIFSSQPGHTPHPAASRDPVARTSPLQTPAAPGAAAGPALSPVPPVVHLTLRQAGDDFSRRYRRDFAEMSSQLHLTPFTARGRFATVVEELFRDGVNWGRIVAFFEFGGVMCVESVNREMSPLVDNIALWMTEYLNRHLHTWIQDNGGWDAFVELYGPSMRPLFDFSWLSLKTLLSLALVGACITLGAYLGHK
Chain of Cytochrome P450 3A4 (Homo sapiens) (P08684 whole entry, looked up): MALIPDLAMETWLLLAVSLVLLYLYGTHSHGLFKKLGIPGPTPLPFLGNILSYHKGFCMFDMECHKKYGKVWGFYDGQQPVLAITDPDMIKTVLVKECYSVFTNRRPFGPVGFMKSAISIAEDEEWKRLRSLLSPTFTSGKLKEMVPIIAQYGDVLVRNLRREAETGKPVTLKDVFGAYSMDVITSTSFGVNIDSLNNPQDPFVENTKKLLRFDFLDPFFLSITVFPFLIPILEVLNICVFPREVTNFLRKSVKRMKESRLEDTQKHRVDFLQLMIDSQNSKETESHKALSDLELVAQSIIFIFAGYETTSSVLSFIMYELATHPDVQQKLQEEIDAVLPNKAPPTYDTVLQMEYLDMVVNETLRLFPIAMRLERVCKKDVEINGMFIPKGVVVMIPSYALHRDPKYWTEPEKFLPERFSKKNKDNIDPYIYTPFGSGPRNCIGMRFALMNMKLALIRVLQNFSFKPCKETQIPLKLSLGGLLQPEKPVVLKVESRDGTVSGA

Turning to `O=C(O)C(F)(F)C(F)(F)C(F)(F)C(F)(F)C(F)(F)C(F)(F)C(F)(F)C(F)(F)C(F)(F)F`, the AC50 in test [1] was 68.1 µM (active); in test [3] it was 12.6 µM (active); in test [4] it was 81.1 µM (active); in test [5], 23 µM (active); in test [6], 12.1 µM (active); in test [7], 30.8 µM (active). Besides, the AC50 was 82.5 µM (active) in test [9]; 22.2 µM (active) in test [11]; 86 µM (active) in test [12]; 80.1 µM (active) in test [13]; 81.1 µM (active) in test [14]; 76.6 µM (active) in test [15]. The AC50 in test [16] was 74.2 µM (active); in test [17], 25.4 µM (active); in [18] it was 81.5 µM (active); in test [19], 75.8 µM (active). In addition, the result in test [2], in [8] and in test [10] was inactive.
Consider `O=C(N[C@H]1CN2CCC1CC2)c1cc2ccoc2cn1`, for which the call in test [1], in test [2], in [3], in [4], in test [5] and in [6] was inactive. The call in test [7], in test [8], in test [9], in [10], in test [12] and in [14] was inactive. The compound was called inactive in test [15], in test [16], in test [17], in test [18] and in test [19]. The AC50 in [11] and in test [13] was 50 µM (active) throughout.
As for `Cc1cccc(C)c1N`, the call in test [1], in test [2], in test [3], in test [4], in test [5] and in [6] was inactive. Further, the compound was called inactive in test [7], in [8], in test [9], in test [10], in [11] and in test [12]. The result in [14], in [15], in [16], in test [17], in [18] and in [19] was inactive. Also, in [13], the AC50 is 19.3 µM (active).
